According to PubChem BioAssay AID1159580 (chemical genetic matrix, 2015):
About 2,000 (36%) of roughly 5,500 compounds were called active. Inconclusive results (about 18%) are left out. Rule as the data show it: active = normalized growth mostly below about 0.91 (no sharp cut-off); inconclusive = no clear call, values can overlap the other calls; inactive = mostly above about 0.92. The list shows a part of the results.

Test: chemical genetic growth profiling, strain panel (AID 1159580);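 also: tested at 20 µM; growth read once vehicle control cultures reached saturation at 30 °C; 1 = growth at the plate median or of vehicle wells; lower values mean less growth of the strain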
Conditions: growth OD

Measured: normalized growth

Nc1c2c(nc3ccccc13)CCCC2O (stereo not drawn)
inactive: S. cerevisiae deletion strains, locus YJR066W, strain TOR1, active compounds read low 0.916 | S. cerevisiae deletion strains, locus YJR075W, strain HOC1, active compounds read low 0.987 | S. cerevisiae deletion strains, locus YKL009W, strain mrt4, active compounds read low 0.976 | S. cerevisiae deletion strains, locus YKL068W, active compounds read low 0.987 | S. cerevisiae deletion strains, locus YKL085W, strain MDH1 (second series), active compounds read low 0.991 | S. cerevisiae deletion strains, locus YKL085W, strain MDH1, active compounds read low 0.991 | S. cerevisiae deletion strains, locus YKL160W, strain elf1, active compounds read low 1.01 | S. cerevisiae deletion strains, locus YKL190W, strain CNB1, active compounds read low 1.01 | S. cerevisiae deletion strains, locus YKR001C, strain vps1, active compounds read low 0.989 | S. cerevisiae deletion strains, locus YKR026C, strain gcn3, active compounds read low 1.01 | S. cerevisiae deletion strains, locus YKR091W, strain srl3, active compounds read low 0.998 | S. cerevisiae deletion strains, locus YLL001W, strain dnm1, active compounds read low 0.983 | S. cerevisiae deletion strains, locus YLL026W, active compounds read low 0.996 | S. cerevisiae deletion strains, locus YLL041C, strain sdh2, active compounds read low 1.02 | S. cerevisiae deletion strains, locus YLR027C, strain aat2, active compounds read low 1.01 | S. cerevisiae deletion strains, locus YLR039C, strain RIC1, active compounds read low 1.01 | S. cerevisiae deletion strains, locus YLR058C, strain SHM2, active compounds read low 1.01 | S. cerevisiae deletion strains, locus YLR102C, strain apc9, active compounds read low 0.984 | S. cerevisiae deletion strains, locus YLR113W, strain HOG1, active compounds read low 1.03 | S. cerevisiae deletion strains, locus YLR221C, strain rsa3, active compounds read low 1.02 | S. cerevisiae deletion strains, locus YLR258W, strain gsy2, active compounds read low 0.996 | S. cerevisiae deletion strains, locus YLR262C, strain YPT6 (second series), active compounds read low 1.01 | S. cerevisiae deletion strains, locus YLR262C, strain YPT6, active compounds read low 0.963 | S. cerevisiae deletion strains, locus YLR268W, strain sec22, active compounds read low 0.966 | S. cerevisiae deletion strains, locus YLR320W, strain mms22, active compounds read low 1.01 | S. cerevisiae deletion strains, locus YLR330W, strain CHS5, active compounds read low 0.989 | S. cerevisiae deletion strains, locus YLR342W, strain FKS1 (second series), active compounds read low 1.01 | S. cerevisiae deletion strains, locus YLR342W, strain FKS1, active compounds read low 1.01 | S. cerevisiae deletion strains, locus YLR357W, strain rsc2, active compounds read low 0.975 | S. cerevisiae deletion strains, locus YLR370C, strain arc18, active compounds read low 1 | S. cerevisiae deletion strains, locus YLR371W, strain rom2, active compounds read low 0.98 | S. cerevisiae deletion strains, locus YLR384C, strain iki3, active compounds read low 1 | S. cerevisiae deletion strains, locus YLR418C, strain cdc73, active compounds read low 1.02 | S. cerevisiae deletion strains, locus YML016C, strain PPZ1, active compounds read low 1.01 | S. cerevisiae deletion strains, locus YML032C, strain rad52, active compounds read low 0.99 | S. cerevisiae deletion strains, locus YML120C, strain ndi1, active compounds read low 1.03 | S. cerevisiae deletion strains, locus YML124C, strain tub3, active compounds read low 0.998 | S. cerevisiae deletion strains, locus YMR058W, strain fet3, active compounds read low 1.02 | S. cerevisiae deletion strains, locus YMR078C, strain ctf18, active compounds read low 0.993 | S. cerevisiae deletion strains, locus YMR125W, strain sto1, active compounds read low 0.997 | S. cerevisiae deletion strains, locus YMR129W, active compounds read low 0.999 | S. cerevisiae deletion strains, locus YMR205C, strain PFK2, active compounds read low 0.996 | S. cerevisiae deletion strains, locus YMR223W, strain ubp8, active compounds read low 0.987 | S. cerevisiae deletion strains, locus YMR231W, strain pep5, active compounds read low 0.999 | S. cerevisiae deletion strains, locus YMR307W, strain GAS1, active compounds read low 1.08 | S. cerevisiae deletion strains, locus YNL067W, strain RPL9B, active compounds read low 1.01 | S. cerevisiae deletion strains, locus YNL071W, strain lat1, active compounds read low 1.01 | S. cerevisiae deletion strains, locus YNL128W, strain TEP1, active compounds read low 1.02 | S. cerevisiae deletion strains, locus YNL175C, strain NOP13, active compounds read low 1 | S. cerevisiae deletion strains, locus YNL183C, strain NPR1, active compounds read low 0.912 | S. cerevisiae deletion strains, locus YNL197C, strain WHI3, active compounds read low 0.968 | S. cerevisiae deletion strains, locus YNL209W, strain ssb2, active compounds read low 1.01 | S. cerevisiae deletion strains, locus YNL224C, strain SQS1, active compounds read low 1 | S. cerevisiae deletion strains, locus YNL233W, strain BNI4, active compounds read low 1.03 | S. cerevisiae deletion strains, locus YNL248C, strain rpa49, active compounds read low 0.992 | S. cerevisiae deletion strains, locus YNL250W, strain rad50, active compounds read low 1.01 | S. cerevisiae deletion strains, locus YNL271C, strain bni1, active compounds read low 0.981 | S. cerevisiae deletion strains, locus YNL298W, strain CLA4, active compounds read low 0.988 | S. cerevisiae deletion strains, locus YNL307C, strain MCK1, active compounds read low 0.993 | S. cerevisiae deletion strains, locus YNL322C, strain KRE1 (second series), active compounds read low 1.01 | S. cerevisiae deletion strains, locus YNR049C, strain mso1, active compounds read low 1.01 | S. cerevisiae deletion strains, locus YNR052C, strain pop2, active compounds read low 0.966 | S. cerevisiae deletion strains, locus YOL006C, strain TOP1, active compounds read low 1.13 | S. cerevisiae deletion strains, locus YOL012C, strain htz1 0.815 | S. cerevisiae deletion strains, locus YOL147C, strain pex11, active compounds read low 0.999 | S. cerevisiae deletion strains, locus YOR001W, strain rrp6, active compounds read low 1.03 | S. cerevisiae deletion strains, locus YOR061W, strain CKA2, active compounds read low 1.01 | S. cerevisiae deletion strains, locus YOR069W, strain VPS5, active compounds read low 1 | S. cerevisiae deletion strains, locus YOR070C, strain gyp1, active compounds read low 1.01 | S. cerevisiae deletion strains, locus YOR080W, strain dia2, active compounds read low 0.996 | S. cerevisiae deletion strains, locus YOR083W, strain WHI5 (second series), active compounds read low 0.986 | S. cerevisiae deletion strains, locus YOR083W, strain WHI5, active compounds read low 1.01 | S. cerevisiae deletion strains, locus YOR106W, strain vam3, active compounds read low 1 | S. cerevisiae deletion strains, locus YOR136W, strain idh2, active compounds read low 0.997 | S. cerevisiae deletion strains, locus YOR144C, strain elg1, active compounds read low 0.999 | S. cerevisiae deletion strains, locus YOR184W, strain ser1, active compounds read low 0.988 | S. cerevisiae deletion strains, locus YOR231W, strain MKK1, active compounds read low 0.977 | S. cerevisiae deletion strains, locus YOR265W, strain rbl2, active compounds read low 1 | S. cerevisiae deletion strains, locus YOR270C, strain vph1, active compounds read low 1.02 | S. cerevisiae deletion strains, locus YOR290C, strain snf2, active compounds read low 0.974 | S. cerevisiae deletion strains, locus YOR316C, strain cot1, active compounds read low 0.977 | S. cerevisiae deletion strains, locus YPL051W, strain arl3, active compounds read low 1.01 | S. cerevisiae deletion strains, locus YPL055C, strain LGE1, active compounds read low 1.06 | S. cerevisiae deletion strains, locus YPL078C, strain atp4, active compounds read low 1.01 | S. cerevisiae deletion strains, locus YPL106C, strain sse1, active compounds read low 1.01 | S. cerevisiae deletion strains, locus YPL240C, strain hsp82, active compounds read low 1.01 | S. cerevisiae deletion strains, locus YPL256C, strain CLN2, active compounds read low 0.962 | S. cerevisiae deletion strains, locus YPR119W, strain clb2, active compounds read low 0.976 | S. cerevisiae deletion strains, locus YPR141C, strain kar3, active compounds read low 0.982 | S. cerevisiae deletion strains, locus YPR163C, strain tif3, active compounds read low 0.973 | S. cerevisiae deletion strains, locus YPR167C, strain met16, active compounds read low 0.984 | S. cerevisiae deletion strains, strain wtn01, active compounds read low 0.993 | S. cerevisiae strains, strain wild type, active compounds read low 1.02
